The list is not random: actives were taken first. Their share in the collection is about 2.9%.
MITF TRPM1 HTS: activators of MITF-driven TRPM1 promoter activity in SK-MEL-5 cells; SK-MEL-5 TRPM1-promoter luciferase, 24 h; % of positive control, neutral wells = 0; activation, % at 12.5 µM; 300,000 compounds, 0.75% hits;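 active = mean activation of at least 80% with every replicate also reaching 80%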
NSD2 inh: NSD2 (human) methyltransferase inhibition. 310,000 compounds, 0.54% hits. O96028. NSD2 peptide methylation, AlphaScreen, 120 min. AID 743445. inhibition, % at 12.5 µM; in the data active = inhibition above about 50%
Target sequence (O96028 whole entry, looked up): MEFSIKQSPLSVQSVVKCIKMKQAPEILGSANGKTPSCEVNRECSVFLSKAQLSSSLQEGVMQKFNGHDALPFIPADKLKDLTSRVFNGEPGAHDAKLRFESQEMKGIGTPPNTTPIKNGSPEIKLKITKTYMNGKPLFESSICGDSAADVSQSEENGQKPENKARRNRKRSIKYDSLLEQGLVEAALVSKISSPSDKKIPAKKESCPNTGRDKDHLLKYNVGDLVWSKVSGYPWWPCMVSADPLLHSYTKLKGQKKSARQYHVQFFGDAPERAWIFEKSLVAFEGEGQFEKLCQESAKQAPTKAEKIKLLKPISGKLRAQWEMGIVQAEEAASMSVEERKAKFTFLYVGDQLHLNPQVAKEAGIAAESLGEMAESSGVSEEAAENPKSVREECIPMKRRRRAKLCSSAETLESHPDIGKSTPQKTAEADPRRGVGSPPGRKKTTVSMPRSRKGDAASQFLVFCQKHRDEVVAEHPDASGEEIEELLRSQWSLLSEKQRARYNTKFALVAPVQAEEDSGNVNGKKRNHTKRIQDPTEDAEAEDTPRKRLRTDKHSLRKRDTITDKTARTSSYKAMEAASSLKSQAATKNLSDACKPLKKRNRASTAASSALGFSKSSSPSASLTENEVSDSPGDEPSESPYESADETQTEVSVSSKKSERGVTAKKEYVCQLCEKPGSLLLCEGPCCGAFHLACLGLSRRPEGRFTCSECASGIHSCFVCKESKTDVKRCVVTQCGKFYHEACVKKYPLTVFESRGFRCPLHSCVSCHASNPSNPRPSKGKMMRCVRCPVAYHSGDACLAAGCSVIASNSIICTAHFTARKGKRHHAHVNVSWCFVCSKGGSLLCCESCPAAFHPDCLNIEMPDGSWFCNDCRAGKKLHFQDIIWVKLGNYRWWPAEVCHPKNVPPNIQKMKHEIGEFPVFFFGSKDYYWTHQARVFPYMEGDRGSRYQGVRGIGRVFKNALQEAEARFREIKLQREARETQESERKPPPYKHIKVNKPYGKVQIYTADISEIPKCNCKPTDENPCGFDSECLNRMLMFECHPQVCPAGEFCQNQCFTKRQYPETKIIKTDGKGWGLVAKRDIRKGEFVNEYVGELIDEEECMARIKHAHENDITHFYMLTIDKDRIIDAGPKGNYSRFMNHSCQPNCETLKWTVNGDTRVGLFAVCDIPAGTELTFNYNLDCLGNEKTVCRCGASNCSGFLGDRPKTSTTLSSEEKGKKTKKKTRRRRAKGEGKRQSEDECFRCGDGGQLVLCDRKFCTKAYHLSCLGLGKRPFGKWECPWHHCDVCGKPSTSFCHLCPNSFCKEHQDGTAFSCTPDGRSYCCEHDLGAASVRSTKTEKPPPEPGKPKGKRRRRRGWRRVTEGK
TRPM1 prom inh: reduces MITF-dependent TRPM1 promoter luciferase signal. SK-MEL-5 TRPM1 promoter luciferase, 24 h. inhibition, % at 12.5 µM. 330,000 compounds, 0.83% hits;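 active = mean inhibition across replicates of 60% or more, whatever share of single replicates reaches that level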
Wnt bcat act: Wnt/beta-catenin pathway activation. Wnt/beta-catenin reporter cell assay, activator, plate reader. activation, % at 9.35 µM. 300,000 compounds, 1.2% hits; in the data active = activation above about 30%, passing the limit was not always enough
PfHsp90 yeast 2: inhibits growth of yeast expressing Plasmodium falciparum Hsp90; S. cerevisiae expressing PfHsp90, BacTiter-Glo ATP, 48 h; yeast lacking PDR1 and PDR3 efflux regulators; inhibition, % at 9.4 µM; 310,000 compounds, 0.32% hits;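 active = every replicate shows inhibition above about 80%, whatever the replicate mean, limit read from the data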
Glyco luc inh: N-linked glycosylation inhibition; D54 ERlucT glycosylation luciferase reporter, 24 h; percent of 100 nM tunicamycin response; AID 588692; reporter increase, % at 12.5 µM; 360,000 compounds, 0.23% hits;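 active = mean luciferase reporter signal, scaled so untreated is 0 and the glycosylation-blocking control 100, at or above a set limit in every replicate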;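 note: luciferase carries N-glycosylation sites so blocking glycosylation raises the light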
Alpha artifact: counter-screen for NSD2 inhibitors: AlphaScreen artifacts; 1,500 compounds, 9.4% hits; AC35, µM (doses to about 10 µM); AlphaScreen artifact counterscreen, preloaded methylated H4 peptide; shares compounds with NSD2 inh; call rule not given here
Each line names hits and unclear results; the compound was inactive in the other large screens (follow-up assays come after a bar, where shown).

O=C(CN1C(=O)/C(=C/c2ccco2)SC1=S)Nc1ccc(O)c(C(=O)O)c1	NSD2 inh 116.2 | Alpha artifact inactive
COc1ccccc1N1CCN(C(=O)c2cc(-c3ccccc3)on2)CC1	none
COc1ccc(-c2nc3c(C(=O)NCCN(C)C)cccc3c3ccccc23)cc1	Glyco luc inh 36.6 (no result: MITF TRPM1 HTS)
COC(=O)c1c(NC(C)=O)sc(C(=O)Nc2ccccc2)c1C	none
COc1cccc(CNS(=O)(=O)c2cc3c(cc2Br)CC(C)N3C(C)=O)c1 (stereo unspecified)	none (no result: MITF TRPM1 HTS, TRPM1 prom inh, Wnt bcat act, PfHsp90 yeast 2, Glyco luc inh)
CC(=O)N(C1=C(N2CCOCC2)C(=O)c2ccccc2C1=O)c1ccc(C(=O)O)cc1	none
CC1=C/C(=C(\c2cc(C)c(O)c(Br)c2)c2ccccc2S(=O)(=O)O)C=C(Br)C1=O	NSD2 inh 50.4 | Alpha artifact 7.81µM
O=C(Nc1ccccc1)c1cc2ccccc2c(=O)s1	none (no result: Wnt bcat act)
O=C(/C=C/c1ccco1)Nc1cccc(C(=O)Nc2ccccc2C(=O)O)c1	NSD2 inh 75.8 | Alpha artifact inactive
Cc1cc(NC(=O)c2cccc(F)c2)ncc1NC(=O)c1ccco1	Wnt bcat act 36
COc1ccc(N2C(=O)C3C(C2=O)C(C(=O)c2ccc(Cl)cc2)N2CCCC32)cc1 (stereo unspecified)	NSD2 inh 79.3 (no result: MITF TRPM1 HTS) | Alpha artifact inactive
NC1=NC(=Nc2ccc(Br)cc2)c2ccccc21	NSD2 inh 52.9 | Alpha artifact inactive
CNC(=O)c1ccc(-c2cc(C(F)(F)F)nn2C)s1	NSD2 inh 60.4, Wnt bcat act 35.0 (no result: MITF TRPM1 HTS, TRPM1 prom inh, PfHsp90 yeast 2) | Alpha artifact inactive
COc1ccc(C(=O)Nc2cc3c4c(c2)CC(=O)N4CCC3)cc1	none (no result: PfHsp90 yeast 2)
COc1cccc(=O)c2c(C)n(-c3ccc(C(=O)O)cc3)c(C)c12	NSD2 inh 78.7 (no result: PfHsp90 yeast 2) | Alpha artifact inactive
Cc1nc(-[n+]2nc(-c3ccncc3)nn2-c2ccccc2)sc1C	NSD2 inh 69.0 (no result: MITF TRPM1 HTS, TRPM1 prom inh, PfHsp90 yeast 2) | Alpha artifact 2.13µM
O=C(N[C@@H](Cc1cccnc1)C(=O)N1CCC[C@H]1C(=O)NCc1ccccc1)c1ccccc1	none (no result: MITF TRPM1 HTS, NSD2 inh, TRPM1 prom inh, PfHsp90 yeast 2, Glyco luc inh)
Cn1cc(CC(=O)Nc2ccc(Nc3cccnc3)c(Br)c2)c2ccccc21	none (no result: MITF TRPM1 HTS, TRPM1 prom inh, PfHsp90 yeast 2, Glyco luc inh)
CC(=O)c1ccc(NC(=S)NCCc2cccc(Cl)c2)cc1	NSD2 inh 53.4 | Alpha artifact inactive
COc1ccc2oc3ccc(OC)cc3c(=O)c2c1	none (no result: MITF TRPM1 HTS, Wnt bcat act, PfHsp90 yeast 2)
COc1ccc2ccccc2c1C1CC(=O)N2CN(C)CSC2=C1C#N (stereo unspecified)	NSD2 inh 88.7 (no result: PfHsp90 yeast 2) | Alpha artifact inactive
O=C(O)CCCC(=O)Nc1ccccc1SCCS(=O)(=O)c1ccc(Cl)cc1	none
CN(C(=O)CCl)C1CCCc2ccccc21 (stereo unspecified)	none
Cc1ccc(S(=O)(=O)/N=C2\C=C(NS(=O)(=O)c3ccccc3)C(=O)c3ccccc32)cc1	NSD2 inh 105.2 | Alpha artifact 9.94µM
CCCCCCNc1c([N+](=O)[O-])cc(C)cc1[N+](=O)[O-]	NSD2 inh 52.7 (no result: MITF TRPM1 HTS, PfHsp90 yeast 2) | Alpha artifact 9.94µM
COc1ccccc1N(CC(=O)NCC1CCCO1)C(=O)CNS(=O)(=O)c1ccc(C)cc1 (stereo unspecified)	NSD2 inh 68.6 (no result: Wnt bcat act) | Alpha artifact inactive
Cn1c(=O)c2c(nc(CN3CCc4ccccc4C3)n2CCc2ccccc2)n(C)c1=O	NSD2 inh 68.6 (no result: MITF TRPM1 HTS, TRPM1 prom inh, Wnt bcat act, PfHsp90 yeast 2, Glyco luc inh) | Alpha artifact inactive
CCN(C)C1CN(Cc2cn(Cc3ccc(C)cc3)nn2)S(=O)(=O)C1 (stereo unspecified)	none (no result: MITF TRPM1 HTS, NSD2 inh, TRPM1 prom inh, PfHsp90 yeast 2, Glyco luc inh)
COc1ccc(S(=O)(=O)N2CCN(C)CC2)cc1C(=O)Nc1ccccc1	none
CCC1(CC)C(=O)NC(=O)NC1=S	none
C=CCn1c(SCC(=O)c2ccc(-c3ccccc3)cc2)nnc1-c1ccc(OC)cc1	none (no result: MITF TRPM1 HTS, TRPM1 prom inh, Wnt bcat act, PfHsp90 yeast 2, Glyco luc inh)
CC(=O)Nc1ccc(S(=O)(=O)NCCSCc2c(Cl)cccc2Cl)cc1	NSD2 inh 122.7 | Alpha artifact inactive
COC(=O)CCC(=O)c1oc2ccc(Br)cc2c1N	MITF TRPM1 HTS 90 (no result: Wnt bcat act, PfHsp90 yeast 2)
Cc1ccc(S(=O)(=O)N2CC(CBr)=CCC2c2ccccc2)cc1 (stereo unspecified)	none (no result: MITF TRPM1 HTS, NSD2 inh, TRPM1 prom inh, PfHsp90 yeast 2, Glyco luc inh)
CCCc1cc(Nc2ccccc2C)n2ncnc2n1	NSD2 inh 57.5 | Alpha artifact inactive

High-throughput results: PubChem, Broad Institute
